# D1 antag = antagonists of human D1 dopamine receptor. activity change, negative = inhibition, % at 10 µM. 3.2% of 360,000 active. AID 504652. HEK293 TREx D1 cells, calcium flux, dopamine EC80; hits give low values; in the data active means activity change below about -30%; further: on the % scale 0 is the no-effect control and ±100 the full control effect
#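 After overnight tetracycline induction at 30 C, force-coupled D1 HEK293 cells took up a no-wash calcium dye at room temperature. Compounds were added and monitored 180 s, and the response to EC80 dopamine was then recorded.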
# TRHR ag = TRH receptor (human) agonism | 0.18% of 360,000 active | activation, % at 2 µM | TRHR cells, calcium flux fluo-8, FDSS agonist mode; further: 0% is about no effect
# Target sequence (P34981 whole entry, looked up): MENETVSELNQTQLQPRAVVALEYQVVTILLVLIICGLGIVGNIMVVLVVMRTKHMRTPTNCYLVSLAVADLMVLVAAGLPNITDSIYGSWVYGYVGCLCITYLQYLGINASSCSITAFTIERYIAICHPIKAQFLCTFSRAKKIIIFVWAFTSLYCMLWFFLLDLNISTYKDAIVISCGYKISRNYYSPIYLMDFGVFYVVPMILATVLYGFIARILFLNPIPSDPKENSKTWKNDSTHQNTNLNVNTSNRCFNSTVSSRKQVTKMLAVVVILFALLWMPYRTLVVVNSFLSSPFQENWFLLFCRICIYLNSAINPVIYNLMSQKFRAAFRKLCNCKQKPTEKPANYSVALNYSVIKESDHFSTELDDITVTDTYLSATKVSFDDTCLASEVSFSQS
#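 Steps: seed TRHR cells overnight; add fluo-8 no-wash Ca dye, RT 30 min–1.5 h; record 10 s baseline; pin-transfer compounds; monitor fluorescence 1 cycle/s for the agonist window. Calcium increases flag candidate agonists.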
# D1 ag = activates the human D1 dopamine receptor | activation, % at 2 µM | 1% of 360,000 active | P21728 | HEK293 T-REx D1 cells, calcium flux, agonist mode; further: 0% is about no effect
#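 Inducible HEK293 T-REx D1 cells, force-coupled to calcium signalling, were plated at 4000 cells/well with tetracycline and held overnight at 30 C. After no-wash calcium dye loading, compound-evoked calcium rise over 180 s flagged agonists.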
# D1 potentiator = potentiators of human D1 dopamine receptor; P21728; 0.036% of 360,000 active; AID 504651; potentiation, % at 10 µM; HEK293 TREx D1 cells, calcium flux, dopamine EC20 potentiation; in the data active means potentiation above about 30%; further: 0% is about no effect
# TRHR enhancer = allosteric enhancers of human TRH receptor; P34981; TRHR cells, fluo-8 calcium fluorescence, EC20 TRH enhancement; enhancement, % at 2 µM; 0.66% of 360,000 active; in the data active means enhancement above about 30%; further: 0% is about no effect
#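 TRHR-expressing cells loaded with fluo-8 calcium dye were read kinetically (ex 480/em 530) during compound addition, then stimulated with an EC20 of TRH (10 nM final). Enhancement of the Gq-mediated intracellular calcium response was scored.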
# * = called active by the depositor; nt = no result given; ! = not confirmed by another sample. Most compounds without a hit are left out; they make up all but 4.7% or so of the library. Unless noted, no stated cut-off is given here; in the data, active means activation above about 30%; inactive means the rest.
SMILES,D1 antag,TRHR ag,D1 ag,D1 potentiator,TRHR enhancer
O=C(NCCCN1CCCCCC1)c1ccc2c(c1)sc1nc(-c3ccccc3)cn12,-12,0,2,4,14
Cc1ccccc1NC(=O)C1CCN(S(=O)(=O)c2ccccc2)CC1,-13,1,3,2,-8
COc1ccc(NC(=O)N2CCCCCC2)cc1,-37*,-2,1,-17,-2
COc1ccc(CCNCC(O)COc2c(C)cccc2C)cc1OC (centres undefined),-38*,1,7,-11,1
OCCNCc1ccc(OCc2ccc(Cl)cc2Cl)cc1,4,2,30,-4,10
COc1cc2c(=O)c(S(=O)(=O)c3ccccc3)cn(CC(=O)Nc3ccccc3C)c2cc1OC,-14,0,1,-4,-10
CN(C(=O)CSc1nc2ccccc2n1Cc1cccc(C(F)(F)F)c1)c1ccccc1,-3,1,10,1,5
O=C(NCCc1ccccc1Cl)c1ccc2c(c1)nc1n2CCOC1,-1,0,1,-3,3
Cc1ccnc(NC(=O)CCC(=O)N(CC(=O)NC2CCCCC2)c2cccc(C)c2C)c1,-42*,0,1,-4,-4
CN(C)c1ccc(/C=C(\Cl)c2nc3ccccc3s2)cc1,-36*,-1,99*,-1,1
Cc1cccc(N2CCN(S(=O)(=O)c3ccc4[nH]c(=O)ccc4c3)CC2)c1C,-35*,0,13,-7,-1
CSCCC(NC(=O)COc1ccccc1)C(=O)N1CCCCC1 (centres undefined),3,0,0,-3,0
COc1ccc(NC(=O)Cn2nnc(C(=O)Nc3ccccc3C)c2N)cc1,-64*,0,1,-6,3
O=C(Nc1ccc(C(=O)N2CCCCC2)cc1)c1ccc(Br)cc1,-31*,-1,4,-4,1
COc1ccc(CNCc2cc(Cl)ccc2O)cc1,1,1,38*,2,2
CCOC(=O)c1[nH]c(C)c(CCC(=O)NCc2ccc(C)cc2)c1C,6,0,0,-1,1
COc1ccc(-c2onc(C)c2C)cc1S(=O)(=O)N1CCc2ccccc21,-24,-1,11,-6,1
COc1ccc(N(C)S(=O)(=O)c2cccc(C(=O)NCC3CCCO3)c2)cc1 (centres undefined),-1,-1,-1,2,8
CCN(Cc1ccccc1)S(=O)(=O)c1ccc(C(=O)N(CCCN(C)C)c2nc3cc4c(cc3s2)OCO4)cc1,-66*,0,9,-9,1
Cc1ccc(NC(=O)c2sc(-n3nc(C)c(Cc4ccc5c(c4)OCO5)c3C)nc2C)cc1Cl,-11,0,2,0,9
CCCC(=O)N1c2ncnn2C2(CCCCC2)[C@@H]2CCCC[C@@H]21,-3,0,5,0,1
CC(C)Oc1ccc(C(CCN)C2CCCCC2)cc1 (centres undefined),40,18,102*,12,2
COc1ccc(CNC(=O)Cn2ccc3cc(S(=O)(=O)N4CCCCCC4)ccc32)cc1OC,2,0,2,-2,-3
OC(CNCCc1ccc(Cl)cc1)COc1cc(Cl)ccc1Cl (centres undefined),-5,2,35*,5,4
COc1cc(C2C(C(=O)Nc3ccccc3C)=C(C)Nc3ncnn32)ccc1OCC(N)=O (centres undefined),11,1,1,-4,4
SMILES,D1 antag,TRHR ag,D1 ag,D1 potentiator,TRHR enhancer
Cc1ccc2onc(CC(=O)N3CCN(c4ccccc4)CC3)c2c1,-8,0,1,-1,-4
CCN(CC)C(=O)c1sc2c(c1C)c(=O)n(-c1ccc(OC)cc1OC)c(=O)n2CC(=O)Nc1ccccc1,2,0,27,-2,-7
Cc1cc(C(F)(F)F)nn1-c1nc(-c2ccccc2)cc(C(F)(F)F)n1,20,3,10,0,-6
O=C(NCc1cccc(Cl)c1)c1cc2c(s1)-c1ccccc1OC2,-50*,1,4,-8,2
COc1ccc(S(=O)(=O)N2CCCC(C(=O)NCCC(C)C)C2)cc1 (centres undefined),-30*,-1,5,-8,3
CC1(Cc2cn(CCC#N)c3ccccc23)OCCO1,5,0,3,7,1
Cc1nc2ccccn2c1-c1csc(Nc2cccc(O)c2)n1,-4,0,0,2,-2
Cc1ccc(O)c(NC(=O)c2cccc(S(=O)(=O)N3CCCCC3)c2)c1,17,0,6,-3,2
CC1(c2ccccc2)NC(=O)N(CC(=O)NNC(=O)c2ccccc2)C1=O (centres undefined),-43*,0,4,-3,2
CCCOc1ccc(CCC(=O)N/N=C/c2ccncc2)cc1,-36*,-1,2,1,1
COc1cccc(CNC(=O)c2cc(C)nc3c2c(C)nn3-c2ccc(C)cc2)c1,-11,1,2,-4,2
O=C(Nc1cccnc1)C1=NN(C2CCS(=O)(=O)C2)C(=O)CC1 (centres undefined),-23,0,1,-6,39*
COc1cccc(CNC(=O)C2CCN(C(=O)c3cnn(-c4ccccc4)c3-n3cccc3)CC2)c1,-5,-1,-2,-3,0
CN1N=C(/C=C/c2ccccc2)CCC1=O,2,1,2,3,-1
CCOc1ccc(Nc2oc(-c3ccc(COc4ccc(OC)cc4)o3)nc2C#N)cc1,0,0,-1,0,2
CCC(C)N(C(=O)COc1ccc(-c2nnco2)cc1)C1CCS(=O)(=O)C1 (centres undefined),-54*,0,3,-13,4
COc1cccc(CN(C(=O)c2cccc(OC)c2)C2CCS(=O)(=O)C2)c1 (centres undefined),50,0,5,-6,-6
CSC1=NSC2=NC(=O)/C(=C/c3coc4ccc(O)cc4c3=O)C(=N)N12,1,68*,168*,3,12
O=[S+]([O-])(c1ccc2c(c1)OCCO2)N1CCN([S+](=O)([O-])c2cc(Cl)ccc2F)CC1,-12,2,1,17,-4
CN1CCN(C(=O)C2=C[C@@H](C3CC3)C[C@@H](OCc3ccc(CO)cc3)O2)CC1,12,0,-4,3,31*
COc1ccc(-n2nc3cc(C)c(NC(=O)c4ccc(-c5ccc(Cl)cc5)o4)cc3n2)cc1,-5,0,2,-2,-8
O=C(O)CNC(=O)c1ccccc1,-34*,0,3,2,-3

# Bioassay records from PubChem.
